# ± gives the standard deviation of the averaged measurements.
# Key:
# Details in all cases: concentration: 10 µM; 24 h
# HCC1569 [1] = assay: cell number relative to DMSO (% of DMSO); higher = more cells (less growth inhibition / toxicity)
# Outline: (§1)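 Treatment: HCC1569 and TDF cells, 800 per well in 384-well plates with RPMI and 10% FBS, were given compounds at 10 µM for 24 h at 37 °C, in triplicate. Readout: after 3.7% formaldehyde fixation, cells were stained with a rabbit anti-H1.0 antibody, an AlexaFluor 647 secondary and DAPI. Reported values are H1.0 nuclear intensity or cell number as percent of the plate control, taken as the median of replicates, with positional smoothing for HCC1569.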
# TDF [2] = assay: as above
# Outline: as §1
# TDF [3] = assay: H1.0 immunofluorescence intensity relative to DMSO (% of DMSO); higher = stronger H1.0 induction, active = 120 or more
# Outline: as §1
# HCC1569 [4] = assay: H1.0 immunofluorescence intensity relative to DMSO (% of DMSO); higher = stronger H1.0 induction, active = 140 or more
# Outline: as §1
# 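Throughout, for H1.0 immunofluorescence intensity relative to DMSO: TDF is a line of transformed human dermal fibroblasts of mesenchymal origin.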
# 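Throughout, for cell number relative to DMSO: TDF denotes transformed human dermal fibroblasts of mesenchymal origin.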
Structure (SMILES),cell number (HCC1569 [1]),cell number (TDF [2]),H1.0 immunofluorescence intensity (TDF [3]),H1.0 immunofluorescence intensity (HCC1569 [4])
NCCC(O)(P(=O)([O-])O)P(=O)([O-])O.O.O.O.O.O.[Na+].[Na+] [Pamidronate.2Na.5H2O],101,96.8,95 (inactive),107 (inactive)
CNCCC(Oc1ccc(C(F)(F)F)cc1)c1ccccc1.Cl (centres undefined) [Fluoxetine hydrochloride],93.1,85.7,108 (inactive),122 (inactive)
"CCCCCC(O)C=CC1C(O)CC(O)C1CC=CCCCC(=O)O (centres undefined) [9b,11a Prostaglandin F2]",100,98,93.3 (inactive),97.5 (inactive)
CCCCCCCCCCCCCCCC(O)C(N)CO (racemic) [DL-erythro-Dihydrosphingosine],102,87.8,108 (inactive),96.9 (inactive)
COc1ccccc1N1CCN(CCN(C(=O)c2ccc(F)cc2)c2ccccn2)CC1.Cl.Cl [p-MPPF dihydrochloride],99.7,109,89.7 (inactive),87.2 (inactive)
COc1cc2c(cc1OC)C1C(=O)c3ccc4c(c3OC1CO2)C=CC(C)(C)O4 (centres undefined) [Degeulin],72.6,76.5,106 (inactive),121 (inactive)
CCCCCC(O)C=CC1C=CC(=O)C1CC=CCCCC(=O)O (centres undefined) [Prostaglandin A2],103,110,95.6 (inactive),104 (inactive)
CC#N.Nc1nc(Nc2ccc(S(N)(=O)=O)cc2)nn1C(=O)c1c(F)cccc1F [Aurora Kinase/Cdk Inhibitor],62,39.5,98.1 (inactive),83.7 (inactive)
CC(C)N(CCC(=O)c1ccc2ccccc2c1)Cc1ccccc1.Cl [JAK3 Inhibitor IV],101,97,96.1 (inactive),110 (inactive)
CCCCCC(O)C=CC1C(=O)C=CC1CC=CCCCC(=O)O (centres undefined) [Prostaglandin J2],99.8,99.5,89.3 (inactive),100 (inactive)
O=C(O)C1CCNCC1 [Isonipecotic acid],102,104,91.5 (inactive),91.2 (inactive)
CC(C)NCC(O)COc1cccc2ccccc12.Cl [(S)-Propranolol hydrochloride],74.5,95.9,87.7 (inactive),230 (active)
CC1=NS(=O)(=O)c2cc(Cl)ccc2N1 [Diazoxide],101.1 ± 0.59,111 ± 7.2,101 (inactive),101 (inactive)
Cc1ccc(F)cc1C(=O)Nc1ccc(C(=O)N2Cc3cccn3Cc3ccccc32)c(Cl)c1,91.6,95.3,93.2 (inactive),131 (inactive)
N#Cc1c(O)c2c(-c3ccc(-c4ccccc4O)cc3)csc2[nH]c1=O,102,92.5,98.8 (inactive),96.3 (inactive)
Cl.N=c1c[n+](N2CCOCC2)[n-]o1 [3-Morpholinosydnonimine hydrochloride],104,108,94.1 (inactive),88.8 (inactive)
CC(C)NCC(O)COc1ccc(CC(N)=O)cc1 (stereo not drawn) [S(-)-Atenolol],101,105,92.2 (inactive),96.4 (inactive)
C#CC1(O)CCC2C3CCC4=Cc5oncc5CC4(C)C3CCC21C (centres undefined) [Danazol],97.02 ± 0.7,98.36 ± 0.75,95.4 (inactive),100 (inactive)
COc1cc(C(O)C(=O)O)ccc1O (racemic),105,109,89.5 (inactive),91.2 (inactive)
Cl.O=c1n(CCCN2CCN(c3cccc(Cl)c3)CC2)nc2ccccn12 [Trazodone hydrochloride],102,116,89.5 (inactive),101 (inactive)
CCc1cc(Cl)c(OC)c(C(=O)NCC2CCCN2CC)c1O.Cl (stereo not drawn) [S-(-)-Eticlopride hydrochloride],102,110,103 (inactive),97.8 (inactive)
O=C1CN2Cc3c(ccc(Cl)c3Cl)NC2=N1 [Anagrelide],103,110,92.9 (inactive),98.7 (inactive)
COc1cc2ncc(-c3ccccc3)nc2cc1OC [Tyrphostin AG 1296],98.1,106,97.3 (inactive),111 (inactive)
Cl.Cl.OCCN1CCN(CCCN2c3ccccc3C=Cc3ccccc32)CC1,102,98.8,99.1 (inactive),106 (inactive)
CCCCCC=CCC=CC=CC(O)CC=CCCCC(=O)O (centres undefined),98.1,99.8,97.3 (inactive),95.8 (inactive)
CC12CCC(=O)C=C1C=CC1C2CCC2(C)C1CCC21CCC(=O)O1 (centres undefined) [Canrenone],99.6,103,89.7 (inactive),102 (inactive)

Structure (SMILES),cell number (HCC1569 [1]),cell number (TDF [2]),H1.0 immunofluorescence intensity (TDF [3]),H1.0 immunofluorescence intensity (HCC1569 [4])
COC1C=COC2(C)Oc3c(C)c(O)c4c(O)c(cc([O-])c4c3C2=O)NC(=O)C(C)=CC=CC(C)C(O)C(C)C(O)C(C)C(OC(C)=O)C1C.[Na+] (centres undefined),103,101,102 (inactive),97.5 (inactive)
Nc1cc(-c2ccncc2)c[nH]c1=O [amrinone],99.8,105,100 (inactive),114 (inactive)
NS(=O)(=O)c1ccc(N2CCN(CC[C@@H]3OCCc4ccccc43)CC2)cc1,101,102,99.4 (inactive),104 (inactive)
CCN1CCCC1CNC(=O)c1c(O)c(Cl)cc(Cl)c1OC (stereo not drawn) [S(-)-Raclopride],102,97.5,95.7 (inactive),104 (inactive)
CCCCCCCCCCCCCCCC(O)C(CO)NC(C)=O (centres undefined) [C2 Dihydroceramide],104,114,99.1 (inactive),97 (inactive)
CCCCCCCCC=CCCCCCCCCCC(=O)O [11(E)-Eicosenoic acid],102,101,101 (inactive),102 (inactive)
COC(=O)NC(C(=O)NC(Cc1ccccc1)C(O)CN(Cc1ccc(-c2ccccn2)cc1)NC(=O)C(NC(=O)OC)C(C)(C)C)C(C)(C)C (centres undefined) [Atazanavir],92.7,79.8,109 (inactive),103 (inactive)
CCCC(C(=O)OCCN(CC)CC)(c1ccccc1)c1ccccc1.Cl [SKF-525A hydrochloride],94,100,88.8 (inactive),102 (inactive)
CC(C)Cc1ccc(C(C)C(=O)O)cc1 (stereo not drawn) [S(+)-Ibuprofen],103,108,96 (inactive),90.5 (inactive)
O=C1C(=Cc2ccc(O)c(O)c2)Oc2c1ccc(OC1OC(CO)C(O)C(O)C1O)c2O (centres undefined) [Maritimein],99.5,94.8,102 (inactive),99.6 (inactive)
CC1(C)SC2C(NC(=O)C(N)c3ccccc3)C(=O)N2C1C(=O)O (centres undefined) [Ampicillin],103,109,90 (inactive),108 (inactive)
Cl.Fc1ccc(C(OCCCc2cnc[nH]2)c2ccc(F)cc2)cc1,99.8,108,88.3 (inactive),99.8 (inactive)
Cc1cc(C2CCCCC2)n(O)c(=O)c1.NCCO [Ciclopirox ethanolamine],78.7,58.8,93.2 (inactive),102 (inactive)
C[C@@H](O)[C@H]1C(=O)N2C(C(=O)O)=C(SCCN=CN)C[C@H]12.O,101,104,99.9 (inactive),93.3 (inactive)
"C=CCn1c(=O)c2c(nc(-c3ccc(S(=O)(=O)O)cc3)n2C)n(C)c1=O [1-Allyl-3,7-dimethyl-8-p-sulfophenylxanthine]",102,108,99.2 (inactive),105 (inactive)
COC(=O)C1C(O)CCC2CN3CCc4c([nH]c5ccccc45)C3CC21 (centres undefined) [Corynanthine],106,94.3,102 (inactive),95.3 (inactive)
Cl.NCCc1ccc(O)c(O)c1 [Dopamine hydrochloride],106,100,93.5 (inactive),89.7 (inactive)
COC(=O)C1=C(C)NC(C)=C(C(=O)OCCN(C)Cc2ccccc2)C1c1cccc([N+](=O)[O-])c1.Cl (centres undefined) [Nicardipine.HCl],96.8,100,98.7 (inactive),107 (inactive)
"CC(C)=CCC(OC(=O)C=C(C)C)C1=CC(=O)c2c(O)ccc(O)c2C1=O (stereo not drawn) [Shikonin beta,beta-dimethylacrylate]",25.4,83.5,109 (inactive),114 (inactive)
O=[N+]([O-])c1ccc(Nc2nc(N3CCOCC3)nc(N3CCOCC3)n2)cc1,96.5,99,95.8 (inactive),102 (inactive)
Oc1ccccc1O [Pyrocatechol],73.6,87.2,93.7 (inactive),117 (inactive)
COc1cc2nccc(Oc3ccc(NC(=O)NC4CC4)c(Cl)c3)c2cc1C(N)=O,83.8,94.9,89.2 (inactive),122 (inactive)
C[C@@H]([C@@H](O)c1ccc(O)cc1)N1CCC(O)(c2ccccc2)CC1,102,91.1,94.7 (inactive),105 (inactive)
CNNCc1ccc(C(=O)NC(C)C)cc1 [Procarbazine],102,106,92.4 (inactive),108 (inactive)
"C#CCN[C@H]1CCc2ccccc21 [N-[(1S)-2,3-dihydro-1H-inden-1-yl]-N-(2-propynyl)amine]",102,104,92.2 (inactive),98.1 (inactive)

# — the supplement of paper PMC7156485
